Screening data from PubChem BioAssay.
Pf growth 48h = Primary qHTS for delayed death inhibitors of the malarial parasite plastid, 48 hour incubation; P. falciparum luciferase growth in erythrocytes, 48 h; Potency, µM (top dose mostly 28.7 µM), without a hit: at the highest dose activity change, negative = inhibition, most hits filed as inhibitors; 310,000 tested, 5.9% active
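Read-out is firefly luciferase luminescence from an integrated reporter in P. falciparum, so falling signal marks reduced parasite growth. Infected erythrocytes were at 2% hematocrit and 0.1% parasitemia (final) in Albumax-supplemented RPMI 1640.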
AMA1-RON2 inh = qHTS for Inhibitors of AMA1-RON; Towards Development of Antimalarial Drug Lead: Primary Screen; AID 720542, 2013; 360,000 tested, 0.2% active; Potency, µM (doses to about 58.2 µM), for the others: at the top dose activity change, negative = inhibition, most hits filed as inhibitors; AlphaScreen AMA1-biotinylated RON2 peptide binding; Plasmodium falciparum AMA1 (3D7) - RON2 peptide interaction;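 further: 0% = vehicle wells and -100% = peptide control; nearly all actives have a fitted effect of over 45% in size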
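AMA1 (3D7) with his tag at 25 nM final met compounds first, then biotinylated RON2 peptide at 25 nM; detection used donor plus acceptor beads, 10 µg/mL apiece, read by AlphaScreen after 30 min at room temperature.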
AmpC inh detg = qHTS Inhibitors of AmpC Beta-Lactamase (assay with detergent); Potency, µM (series often up to 114 µM), inactives show at the highest dose activity change, negative = inhibition, hits mostly inhibitors; P00811; AID 485294, 2010; 370,000 tested, 0.041% active; AmpC hydrolysis of nitrocefin, absorbance 480 nm, 0.01% Triton;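 further: 0% = no-compound wells and -100% = no-enzyme wells; nearly all actives have a fitted effect of over 25% in size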
Target sequence (P00811 whole entry, looked up): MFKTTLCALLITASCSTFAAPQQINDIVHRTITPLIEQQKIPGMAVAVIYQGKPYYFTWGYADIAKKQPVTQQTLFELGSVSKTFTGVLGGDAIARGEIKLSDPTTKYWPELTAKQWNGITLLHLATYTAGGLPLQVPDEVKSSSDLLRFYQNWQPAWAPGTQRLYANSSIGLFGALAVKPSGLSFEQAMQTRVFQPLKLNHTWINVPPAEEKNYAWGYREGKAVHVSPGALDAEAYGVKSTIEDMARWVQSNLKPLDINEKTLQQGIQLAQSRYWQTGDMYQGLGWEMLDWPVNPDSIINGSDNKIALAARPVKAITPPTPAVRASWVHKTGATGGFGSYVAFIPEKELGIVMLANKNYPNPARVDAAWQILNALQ
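20 mM phosphate pH 7.0 + 0.01% (detergent screen) or 0.0001% Triton X-100; 5.3 nM AmpC reagent; cpd preinc 15 min RT; nitrocefin (800 uM stock) to start; A480 q20 s × 4 min; Activity was normalised to no-enzyme and no-compound control wells.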
AmpC inh no detg = qHTS Inhibitors of AmpC Beta-Lactamase (assay without detergent); Potency, µM (titrated, usually from 57.1 µM), for inactives: at the top dose activity change, negative = inhibition, hits mostly inhibitors; AID 485341, 2010; P00811; AmpC nitrocefin hydrolysis, absorbance 480 nm, 0.0001% Triton; 330,000 tested, 0.52% active;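 further: plate controls were no compound for no effect and no enzyme for full effect; nearly all actives have a fitted effect of over 20% in size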
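20 mM phosphate pH 7.0 + 0.01% (detergent screen) or 0.0001% Triton X-100; 5.3 nM AmpC reagent; cpd preinc 15 min RT; nitrocefin (800 uM stock) to start; A480 q20 s × 4 min; Activity was normalised to no-enzyme and no-compound control wells.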
Pf growth 96h = Primary qHTS for delayed death inhibitors of the malarial parasite plastid, 96 hour incubation; P. falciparum luciferase reporter growth, 96 h; Potency, µM (titrated, usually from 28.7 µM), for inactives: at the highest dose activity change, negative = inhibition, usual class: inhibitors; 320,000 tested, 6.9% active; AID 504834, 2011
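Parasite growth measured via integrated firefly luciferase reporter in P. falciparum. Infected erythrocytes at 2% hematocrit, 0.05% parasitemia final were treated 96 hours at 37 C under 5% CO2, and luminescence was read.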
HCV inhibitor = qHTS Assay for Inhibitors of Hepatitis C Virus (HCV); Huh7.5.1 HCVcc-Cre infection, luciferase reporter, 44 h; Potency, µM (top dose mostly 41.8 µM), for inactives: at the highest dose activity change, negative = inhibition, hits mostly inhibitors; 340,000 tested, 3.4% active
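Infectious HCVcc-Cre (~0.5 moi) was added to cells just after compound, with cells seeded 4 h earlier at 1,000 per well. Luciferase activity after 44 h culture reported infection; substrate was incubated 15 min at room temperature before reading.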
* hit, by the source's call; ? = inconclusive; nt = no result shown; [ ] = another dose, or the depositor's remark. Rows were chosen to be rich in hits. Some 11% of all compounds tested hit in one or more screens of this group. The call rests on the fitted dose curve; in most records, active means well fitted curve in the direction sought with a large enough effect; inconclusive means small, poorly fitted or top-dose-only effect, or another doubt; inactive means no such curve, though single readings can be large; an effect the other way counts as inactive or inconclusive. Unless noted, on the % scale 0 is the no-effect control and ±100 the full control effect; potency means the concentration at half of the fitted maximal effect.

SMILES | Pf growth 48h | AMA1-RON2 inh | AmpC inh detg | AmpC inh no detg | Pf growth 96h | HCV inhibitor
O=C(NCCc1c[nH]c2ccccc12)OCCCCOC(=O)NCCc1c[nH]c2ccccc12 | 10.4µM* | ? | ? | -10.7% | ? | ?
COc1cc(OC)cc(-c2nnc(SCC(=O)N3CCOCC3)o2)c1 | 3.7µM* | 9.3% | -3.3% | 14.4% | 3.3% | 5.8%
CCNS(=O)(=O)c1ccc(CCC(=O)NCc2ccc3c(c2)OCO3)cc1 | -17.7% | -1.5% | 1.9% | -9.2% | 0.415µM* | 15.8%
CCOP(=O)(OCC)c1nc(-c2cccc3ccccc23)oc1NCc1ccccc1 | ? | 26.6% | 0.7% | 62.0% | ? | 0.1%
COc1ccc2c(c1)c(C(C)=O)c(C)n2C | 1.9% | -8.5% | 7.8% | -12.7% | 24.2% | ?
Cc1ccccc1CSCC(=O)NC(=O)NCc1ccco1 | 49.3% | -27.6% | 1.1% | -26.6% | 6.57µM* | 10.3%
COc1ccc(C(C(=O)Nc2ccc(C(C)C)cc2)N(Cc2ccco2)C(=O)CC2NC(=O)NC2=O)cc1 (stereo unspecified) | 1.47µM* | ? | -6.3% | 121.1% | ? | ?
CN1CCN(CCC(=O)N2c3ccccc3Sc3ccc(C(F)(F)F)cc32)CC1 | ? | -7.1% | -3.1% | 89.4% | 10.7µM* | 5.62µM*
Cc1nn(-c2ccccc2)c2[nH]c(=O)c(CNCc3ccc4c(c3)OCO4)cc12 | 4.65µM* | 79.7% | -10.5% | 3.8% | 8.6% | 0.1%
COc1ccccc1/C=C/C=N/n1c(-c2ccncc2)n[nH]c1=S | -1.8% | 65.2% | 0.0% | ? | 7.38µM* | -8.9%
O=C1C=C(Nc2ccccc2)CC(c2ccccc2)C1 (stereo unspecified) | -13.7% | -15.7% | -1.3% | -16.1% | 1.85µM* | 6.2%
COc1ccc(N=C2C(=Nc3ccc(OC)cc3)N(c3ccc(OC)cc3)C(=S)N2C)cc1 | 5.22µM* | 6.7µM* | 1.7% | 10.8% | nt | -27.1%
CCc1ccccc1S(=O)(=O)Cc1ccc(C(=O)N2CCN(c3ccccn3)CC2)o1 | nt | -5.5% | -10.6% | 28.2% | 9.28µM* | ?
CCOc1ccc(N2CC(NC(=O)c3ccc(S(=O)(=O)N4CCCC4)cc3)CC2=O)cc1 (stereo unspecified) | nt | nt | 0.1% | nt | nt | nt
CCOc1ccc(Nc2nc(N)c(C(=O)c3ccccc3Cl)s2)cc1 | nt | nt | 0.5% | nt | nt | nt
Clc1cccc(N2CCN(Cc3nc(-c4ccccc4)no3)CC2)c1 | 1.8% | -9.9% | ? | 10µM* | 5.86µM* | 7.1%
COc1ccccc1NS(=O)(=O)c1ccc(NN=C2CCCC2)c([N+](=O)[O-])c1 | -29.4% | ? | -1.3% | -9.6% | 11.7µM* | ?
Cc1ccc(C(C)C)c(OCCN)c1 | -11.5% | -1.7% | -10.3% | 29.0% | 88.5% | -11.4%
Cc1nc2nc[nH]n2c(=O)c1CCC(=O)Nc1ccc(F)cc1 | nt | nt | 3.6% | nt | nt | nt
Cc1ccc(NS(=O)(=O)c2cc(-c3cc(C)no3)ccc2C(C)C)nc1 | -7.0% | 8.2% | ? | -18.1% | -29.2% | 20.2%
CCOC(CCn1c(SCc2cccc([N+](=O)[O-])c2)nc2ccccc2c1=O)OCC | ? | -13.1% | ? | 29.3% | -2.2% | ?
CCOC(=O)C1=C[C@@]2(CC)CCCN3CCc4c(n1c1ccccc41)[C@H]32 | 6.01µM* | nt | nt | nt | -1.2% | nt
